Assay results from PubChem BioAssay (EPA / NIEHS).
Active and inactive are the calls of the source. The calls were made as follows: active = hit-call score of the fitted dose curve at least 0.9, where 1 is the maximum; inactive = score below 0.9.

Assay: APR_HepG2_CellLoss_24hr: Apredica 24-hour HepG2 Assay for Cell Loss (AID 2282908);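 as to AC50: fit in both directions so a hit may be cell loss or gain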
Conditions: high-content imaging
Description: APR_HepG2_24hr is a cell-based, multiplexed-readout assay that uses HepG2, a human liver cell line, with measurements taken at 24 hours after chemical dosing in a 384-well plate.APR_HepG2_CellLoss_24hr is one of 10 assay component(s) measured or calculated from the APR_HepG2_24hr assay. It is designed to make measurements of cell number, a form of viability reporter, as detected with fluorescence intensity signals by HCS Fluorescent Imaging technology.Data from the assay component APR_HepG2_CellLoss_24hr was analyzed into 1 assay endpoint. This assay endpoint, APR_HepG2_CellLoss_24hr, was analyzed with bidirectional fitting relative to DMSO as the negative control and baseline of activity. Using a type of viability reporter, measures of all nuclear dna for gain or loss-of-signal activity can be used to understand the viability at the cellular-level. Furthermore, this assay endpoint can be referred to as a secondary readout, because this assay has produced multiple assay endpoints where this one serves a viability function. To generalize the intended target to other relatable targets, this assay endpoint is annotated to the cell cycle intended target family, where the subfamily is proliferation.
Cells were treated with dimethyl sulfoxide (DMSO) as a solvent control at a final concentration of 0.5% v/v or with compounds in DMSO with a resulting final DMSO concentration of 0.5% v/v. Compound treatment was done at concentrations of 0.39, 0.78, 1.56, 3.12, 6.24, 12.5, 25, 50, 100, and 200 uM in duplicate on each plate. Cells were treated with compounds for 1, 24, or 72 hr. Carbonyl […] m-chloro-phenylhydrazone (CCCP) and taxol were used as positive controls for mitochondrial function and cytoskeletal stability, respectively; DMSO served as the negative control for this experiment. Cells were fixed by the direct addition of 50 uL formaldehyde in Hank's Balanced Salt Solution (HBSS) to a final concentration of 3.7%. After incubation in the fixation medium for 30 min at room temperature (293-298 K), cells were rinsed twice with HBSS and treated with cell permeabilization buffer (16 uL of 0.5% Triton X-100) for 10 min at room temperature (293-298 K) before labeling. For mitochondrial membrane potential and mitochondrial measurements, pre-fixed cells were incubated with 50 uL of MitoTracker Red CMXRos (Invitrogen) at a concentration of 250 nM for 30 min before fixation. In the remaining cases, post-fixed cells were labeled by incubation with a multiplexed mixture of primary antibodies in HBSS for 60 min at room temperature (293-298 K) to detect immunoreactivity of c-Jun (1:500), phospho-histone H3 (1:100), phospho-histone H2A.x (1:200), p53 (1:400), alpha-tubulin (1:200) and Hoechst 33342 (2 ug/mL). Cells were labeled for multiplexed imaging on two separate plates: a) Hoechst 33342, MitoTracker Red, phospho-histone H3, and alpha-tubulin, and b) Hoechst 33342, phospho-histone H2A.x, and c-Jun. A final rinse with HBSS (50 uL) was performed before analysis. The primary and secondary antibodies for the proteins were phospho-histone H3 (rabbit anti-phospho-histone H3 and FITC-donkey anti-rabbit IgG), phospho-histone H2A.x (mouse anti-phospho-histone H2A.x and FITC-donkey anti-mouse IgG), c-Jun (rabbit anti-phospho-c-Jun and Cy3-donkey anti-rabbit IgG), p53 (sheep anti-p53 and Cy5-donkey anti-sheep IgG), alpha-tubulin (mouse anti-alpha-tubulin and Cy5-donkey anti-mouse IgG). These antibodies are available as the CellCiphr HepG2 assay kit (Millipore).Digital images of each well were captured using a Cellomics ArrayScan VTI (Thermo Scientific Cellomics) (0.8 NA objective, 0.63x optical coupler, and XF-93 filter set) at 20x magnification. The images were acquired using the autofocus feature of the ArrayScan instrument, which entails the following steps. First, the camera focuses on channel 1 (Hoechst 33342), where nuclei are identified. Second, a Z offset of 1 um is used for capturing mitochondria (MitoTracker Red). […]
In the case of `CC(=O)CC(c1ccccc1)c1c(O)c2ccccc2oc1=O` (stereo not given), the outcome is reported as “inactive”.
With `O=C(O)c1[nH]n(-c2ccc(S(=O)(=O)O)cc2)c(=O)c1N=Nc1ccc(S(=O)(=O)O)cc1` the outcome was “inactive”.
With `Oc1ccc(O)cc1` the outcome was “inactive”.
With `CCCCC(CC)COP(=O)(OCC(CC)CCCC)OCC(CC)CCCC` (stereo not given) the AC50 was 37.7 µM (active).
In the case of `S=c1[nH]c2ccccc2s1`, the outcome is reported as “inactive”.
For `Oc1ccccc1O`, the outcome was “inactive”.
In the case of `CC(=O)O`, the AC50 is reported as 112 µM (active).
With `Cc1ccc(C(C)(C)C)c(O)c1` the AC50 was 108 µM (active).
For `C#CC(O)C(CC)CCCC` (stereo not given), the outcome was “inactive”.
With `COC(=O)[C@H]1[C@H]2C[C@@H]3c4[nH]c5cc(OC)ccc5c4CCN3C[C@H]2C[C@@H](OC(=O)c2cc(OC)c(OC)c(OC)c2)[C@@H]1OC` the AC50 was 37.6 µM (active).
With `Cc1cc(Cc2ccc(N)c(C)c2)ccc1N` the outcome was “inactive”.
In the case of `c1ccc2occc2c1`, the outcome is reported as “inactive”.
With `CCCCCCCC(=O)OC` the outcome was “inactive”.
For `CCCCC(CC)CO` (stereo not given), the outcome was “inactive”.
In the case of `O=Cc1ccccc1C=O`, the outcome is reported as “inactive”.
For `CC(C)(O)c1ccc(CNC(=O)c2cccnc2Oc2ccc(F)cc2)cc1`, the outcome was “inactive”.
In the case of `CCCCCCC(C=O)=Cc1ccccc1`, the outcome is reported as “inactive”.
With `C=CCCCCCCCCCCCC` the AC50 was 52.7 µM (active).
In the case of `CCN(CC)CCOc1ccc(C(=C(Cl)c2ccccc2)c2ccccc2)cc1`, the AC50 is reported as 48 µM (active).
With `CC(C)COC(=O)CCCCC(=O)OCC(C)C` the outcome was “inactive”.
For `CC(=O)S[C@H](C(=O)N[C@H]1Cc2ccccc2[C@H]2CCC[C@@H](C(=O)O)N2C1=O)C(C)C`, the outcome was “inactive”.
For `OCC(CO)n1cnc(-c2ccc(F)cc2)c1-c1ccnc(Oc2ccccc2)n1`, the outcome was “inactive”.
In the case of `N[C@@H](Cc1c[nH]c2ccccc12)C(=O)O`, the outcome is reported as “inactive”.
With `CCCCCCCCCCCCCCCCO` the outcome was “inactive”.
With `CCCC(=O)O` the outcome was “inactive”.
With `NCCOCCOCCN` the AC50 was 92.3 µM (active).
In the case of `COC(=O)CCCC(=O)OC`, the outcome is reported as “inactive”.
For `COC(=O)CCC(=O)OC`, the outcome was “inactive”.
For `Cc1cn([C@H]2C=C[C@@H](CO)O2)c(=O)[nH]c1=O`, the outcome was “inactive”.
For `CC(=O)O[C@]1(C(C)=O)CC[C@H]2[C@@H]3C=C(Cl)C4=CC(=O)[C@@H]5C[C@@H]5[C@]4(C)[C@H]3CC[C@@]21C`, the outcome was “inactive”.
In the case of `CN(C)CCCN1c2ccccc2Sc2ccc(Cl)cc21`, the AC50 is reported as 35 µM (active).
With `CN(C)CCCN(C)CCCN(C)C` the outcome was “inactive”.
In the case of `O=C(O)CC(O)(CC(=O)O)C(=O)O`, the outcome is reported as “inactive”.
In the case of `C/C=C/C=C/C(=O)O`, the outcome is reported as “inactive”.
For `O=NO`, the outcome was “inactive”.
With `O=C1NC(=O)C(c2ccccc2)(c2ccccc2)N1` the outcome was “inactive”.
In the case of `CC(N)=O`, the outcome is reported as “inactive”.
With `O=C(NS(=O)(=O)/C=C/c1cccs1)c1ccc(F)cc1Br` the outcome was “inactive”.
For `O=C1c2c(O)cccc2Cc2cccc(O)c21`, the outcome was “inactive”.
In the case of `CCc1cc(C2=C(C(=O)O)N(c3ccccc3C(F)(F)F)S(=O)(=O)c3ccccc32)cc2c1OCO2`, the outcome is reported as “inactive”.
